This passage reports inhibition results from PubChem BioAssay AID602261 (Sanford-Burnham Center for Chemical Genomics, 2012).

Hit rate of the full screen: of about 360,000 compounds, about 2,400 (0.67%) were called active.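 How the source made its calls: active means compounds whose normalised, plate-corrected inhibition of enzyme fluorescence in the single-dose primary screen is 50% or more; inactive means the rest.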 This excerpt belongs to a sample that is enriched for actives.

Chain of Fatty acid synthase (Homo sapiens) (P49327 whole entry, looked up, the tested form may be a part): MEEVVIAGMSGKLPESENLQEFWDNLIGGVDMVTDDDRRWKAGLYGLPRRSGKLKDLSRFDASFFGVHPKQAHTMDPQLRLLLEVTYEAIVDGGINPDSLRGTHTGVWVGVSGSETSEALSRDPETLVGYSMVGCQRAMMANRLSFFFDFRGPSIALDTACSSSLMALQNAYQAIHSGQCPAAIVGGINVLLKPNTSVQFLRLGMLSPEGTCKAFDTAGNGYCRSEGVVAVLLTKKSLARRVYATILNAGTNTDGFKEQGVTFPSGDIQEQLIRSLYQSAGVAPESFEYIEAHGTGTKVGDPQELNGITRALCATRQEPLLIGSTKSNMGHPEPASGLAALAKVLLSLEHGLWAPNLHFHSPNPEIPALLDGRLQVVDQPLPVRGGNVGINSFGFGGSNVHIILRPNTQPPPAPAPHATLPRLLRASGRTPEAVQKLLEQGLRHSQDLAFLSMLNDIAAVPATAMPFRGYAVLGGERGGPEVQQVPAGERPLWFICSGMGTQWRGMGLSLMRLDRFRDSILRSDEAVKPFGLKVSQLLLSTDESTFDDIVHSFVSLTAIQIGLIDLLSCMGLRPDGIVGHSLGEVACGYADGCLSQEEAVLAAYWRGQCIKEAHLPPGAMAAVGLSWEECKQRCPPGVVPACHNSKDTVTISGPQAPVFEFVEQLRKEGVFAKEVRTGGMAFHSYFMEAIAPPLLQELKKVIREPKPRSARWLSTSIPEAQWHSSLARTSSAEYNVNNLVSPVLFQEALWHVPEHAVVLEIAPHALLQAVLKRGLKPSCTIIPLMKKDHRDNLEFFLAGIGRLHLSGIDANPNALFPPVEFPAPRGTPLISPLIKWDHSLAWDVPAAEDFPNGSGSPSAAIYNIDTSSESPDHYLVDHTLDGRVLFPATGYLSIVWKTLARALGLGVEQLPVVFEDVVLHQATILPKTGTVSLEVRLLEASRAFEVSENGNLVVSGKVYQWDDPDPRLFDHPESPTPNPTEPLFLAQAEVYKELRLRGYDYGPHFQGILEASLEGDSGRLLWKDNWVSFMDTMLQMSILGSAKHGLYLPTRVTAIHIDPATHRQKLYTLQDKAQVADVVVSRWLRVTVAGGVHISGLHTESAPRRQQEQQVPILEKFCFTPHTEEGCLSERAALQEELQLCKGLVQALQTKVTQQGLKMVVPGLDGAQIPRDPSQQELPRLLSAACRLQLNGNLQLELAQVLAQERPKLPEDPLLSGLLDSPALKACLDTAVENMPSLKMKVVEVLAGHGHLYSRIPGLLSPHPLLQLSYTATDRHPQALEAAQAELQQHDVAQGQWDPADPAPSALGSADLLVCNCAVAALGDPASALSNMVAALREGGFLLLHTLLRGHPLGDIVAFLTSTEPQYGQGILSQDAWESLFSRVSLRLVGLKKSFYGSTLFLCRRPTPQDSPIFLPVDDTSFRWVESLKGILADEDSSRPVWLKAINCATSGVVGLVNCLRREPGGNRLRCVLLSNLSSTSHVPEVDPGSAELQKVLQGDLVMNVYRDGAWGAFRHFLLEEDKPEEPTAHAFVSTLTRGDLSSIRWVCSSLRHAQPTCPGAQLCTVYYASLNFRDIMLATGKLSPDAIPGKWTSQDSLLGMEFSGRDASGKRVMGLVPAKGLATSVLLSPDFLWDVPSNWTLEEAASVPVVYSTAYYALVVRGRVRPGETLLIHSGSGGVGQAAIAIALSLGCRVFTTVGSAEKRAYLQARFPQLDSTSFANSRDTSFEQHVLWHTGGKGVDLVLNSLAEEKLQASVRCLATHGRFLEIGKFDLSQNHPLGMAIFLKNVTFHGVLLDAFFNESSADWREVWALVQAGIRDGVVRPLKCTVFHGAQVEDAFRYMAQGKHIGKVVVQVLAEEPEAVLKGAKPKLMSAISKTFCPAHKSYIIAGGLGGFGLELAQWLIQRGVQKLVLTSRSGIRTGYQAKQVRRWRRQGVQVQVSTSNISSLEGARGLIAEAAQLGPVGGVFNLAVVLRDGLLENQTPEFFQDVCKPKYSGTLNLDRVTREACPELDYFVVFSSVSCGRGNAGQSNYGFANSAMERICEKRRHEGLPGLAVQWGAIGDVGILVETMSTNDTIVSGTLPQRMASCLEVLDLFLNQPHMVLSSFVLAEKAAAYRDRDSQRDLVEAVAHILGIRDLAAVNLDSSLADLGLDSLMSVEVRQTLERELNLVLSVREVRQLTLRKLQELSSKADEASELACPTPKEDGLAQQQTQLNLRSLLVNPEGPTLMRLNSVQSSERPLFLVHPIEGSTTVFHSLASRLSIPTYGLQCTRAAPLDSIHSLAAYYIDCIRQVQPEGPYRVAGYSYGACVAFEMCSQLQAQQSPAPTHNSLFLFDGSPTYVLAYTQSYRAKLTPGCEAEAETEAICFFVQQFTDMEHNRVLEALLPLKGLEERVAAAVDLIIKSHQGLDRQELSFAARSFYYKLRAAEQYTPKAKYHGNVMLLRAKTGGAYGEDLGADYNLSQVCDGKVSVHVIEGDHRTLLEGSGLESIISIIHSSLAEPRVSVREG

This experiment concerns the target Fatty acid synthase (Homo sapiens) (UniProt P49327). Put plainly: FAS thioesterase domain inhibitors, primary screen, biochemical, fluorescence intensity, uHTS (AID 602261).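 Further: 0% = DMSO with enzyme and 100% = substrate without enzyme.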 Particulars: recombinant FAS-TE, OMFH fluorogenic substrate, fluorescence endpoint; at 15 µM; hits give high values.
As to `O=C1[C@H]2[C@@H](c3ccc(F)cc3)N3C(=O)N(c4ccc(C(F)(F)F)cc4)C(=O)[C@@]3(Cc3ccccc3)[C@H]2C(=O)N1C1CCCCC1`, the inhibition is 91.3% (active).

In the case of `Cc1ccc(S(=O)(=O)N2CCN(C)CC2)cc1C(=O)NC1CCCCC1`, the inhibition was -7% (inactive).

In the case of `COc1cc(-c2noc(C3CCCN(S(=O)(=O)c4cccc(Cl)c4)C3)n2)cc(OC)c1OC` (configuration not stated), the inhibition was 50.7% (active).

On to `C[C@@]12C(=O)N(c3cccc(Br)c3)C(=O)N1[C@H](c1ccc(Cl)cc1)[C@@H]1C(=O)N(C3CCCCC3)C(=O)[C@@H]12`, for which the inhibition is 93.7% (active).

For `COc1ccc(Br)c(Cn2c(C)c(C(=O)NCc3cccs3)sc2=O)c1`, the inhibition was 19.7% (inactive).

Turning to `CSc1n[nH]c(=S)n1N`, the inhibition was -4.3% (inactive).

Regarding `Clc1ccc2c(c1)C1=C(C(c3ccncc3)O2)C(c2ccc(Br)cc2)n2ncnc2N1` (configuration not stated), the inhibition is 71.3% (active).

As to `CC1(C)Cc2nc3sc4c(SCC(=O)NC(c5ccccc5)c5ccccc5)ncnc4c3cc2CO1`, the inhibition was -7.6% (inactive).

As to `CCN1CCN(C(=O)/C=C\C(=O)O)CC1`, the inhibition was -3% (inactive).

`COc1ccc(CN(C(=O)CSc2nnc(-c3ccc(OC)c(OC)c3)o2)c2ccc(F)cc2)cc1`: the inhibition is 45.7% (inactive).

Consider `COC1C(CO)OC(n2cnc3c(=S)nc(N)[nH]c32)C1O` (configuration not stated), for which the inhibition is -3.8% (inactive).

In the case of `N#CCCN(C(=O)COC(=O)C1CCN(c2ccc(C(F)(F)F)cn2)CC1)c1ccc(F)cc1`, the inhibition was 18.7% (inactive).

With `O=C(c1cccc(F)c1)N1CCN(c2ccc([N+](=O)[O-])c(N3CCCCC3)c2)CC1`, the inhibition was 17.3% (inactive).

As for `COc1ccc(Br)cc1CN(C)CC(=O)Nc1cc([N+](=O)[O-])ccc1OC`, the inhibition is 42.3% (inactive).

Turning to `O=[N+]([O-])c1cc([N+](=O)[O-])c(Oc2cc(F)cc(F)c2F)cc1NN1CCCCC1`, the inhibition is 11.3% (inactive).

With `Cc1ccccc1-c1nc(CS(=O)(=O)CC(=O)N2CCc3ccccc3C2)c(C)o1`, the inhibition was 10% (inactive).

Regarding `CCN1CCN(c2nc(Nc3cc(OC)ccc3OC)nc(Nc3cc(OC)ccc3OC)n2)CC1`, the inhibition is 32.9% (inactive).

On to `Cc1ccccc1-n1nnnc1SCCCC(=O)c1ccc(F)cc1`, for which the inhibition is 19.4% (inactive).

`O=C(NC(C(=O)NCCN1CCOCC1)C12CC3CC(CC(C3)C1)C2)C1CCCCC1` (configuration not stated): the inhibition is -6.3% (inactive).

As for `CCCSc1ccc([C@H]2N[C@@](Cc3ccccc3)(C(=O)OC)[C@H]3C(=O)N(C)C(=O)[C@@H]23)cc1`, the inhibition is 17.3% (inactive).

Take `COc1ccc(NC(=O)NN2CCN(C)CC2)c(OC)c1`: the inhibition was -6% (inactive).

Take `O=C(CCl)Nc1ccc(Sc2ccc(NC(=O)CCl)cc2)cc1`: the inhibition is 2.8% (inactive).

Take `CCOC1=C2[C@@H](CN(S(=O)(=O)c3ccc(C)cc3)[C@H]2c2ccccc2F)[C@H]2C(=O)N(Cc3ccccc3)C(=O)[C@H]2C1`: the inhibition is 35.8% (inactive).

`CCOC(=O)CSC1=N/C(=C/c2ccc(-n3cncn3)cc2)C(=O)N1C(C)=O`: the inhibition is -6.6% (inactive).

In the case of `Cc1ccc2c(c1)-c1c(ssc1=S)C(C)(C)N2C(=O)CN1C(=O)c2ccccc2C1=O`, the inhibition was 52.2% (active).

Turning to `Cc1ccccc1-n1c(C)cc(/C=N/NC(=O)c2ccc(CN3CCOCC3)cc2)c1C`, the inhibition was -7.5% (inactive).

For the compound `CCOCCCN(C)C1CCN(C(=O)c2oc3ccccc3c2NC(=O)COc2cccc(C)c2)CC1`, the inhibition is 1.2% (inactive).

With `Cc1ccc(NC(=O)N2CCSc3ccccc32)cc1`, the inhibition is 3.8% (inactive).

Regarding `O=C1OCCN1C(=O)[C@H]1[C@H](c2ccc(F)cc2)C(c2ccccc2)=NN1c1ccc(Br)cc1`, the inhibition is 46.2% (inactive).

For the compound `CCOc1ccccc1NC(=O)C12CC3CC(C1)CC(c1ccc(C)cc1)(C3)C2`, the inhibition is 33.7% (inactive).

For the compound `COc1ccccc1C1CCN(C(=S)Nc2ccc(Br)cc2)CC1`, the inhibition was 31% (inactive).

`CCCCCN(C(=O)CCC(=O)OCC(=O)NC1CCC(C)CC1)c1c(N)n(CCCC)c(=O)[nH]c1=O` (configuration not stated): the inhibition was -3.8% (inactive).

`CC(C)Oc1ccc(CCc2n[nH]c(=S)n2Cc2ccccc2)cc1`: the inhibition was 19.3% (inactive).

On to `O=C1C2N=NN(CC(=O)N3N=C(c4cccc5ccccc45)CC3c3ccccc3)C2C(=O)N1c1ccccc1` (configuration not stated), for which the inhibition was 84.2% (active).

On to `O=C(O)CCS(=O)(=O)c1ccc(-c2ccccc2)cc1`, for which the inhibition was -1.5% (inactive).

As for `O=C(NCc1ccc2c(c1)OCO2)c1cc([N+](=O)[O-])ccc1N1CCOCC1`, the inhibition was 51.7% (active).

Regarding `Cc1cccc(N2C(=O)N3[C@H](c4ccc(F)cc4)[C@@H]4C(=O)N(C5CCCCC5)C(=O)[C@@H]4[C@]3(Cc3ccccc3)C2=O)c1`, the inhibition was 90.1% (active).

Take `CCC(C)NC(=O)C1CCCN(C(=O)NC2CCCCC2)C1` (configuration not stated): the inhibition was -6.1% (inactive).

Regarding `COc1ccc(/C=C/C(=O)c2cc(Br)ccc(=O)c2O)cc1`, the inhibition was 6.9% (inactive).

`Cc1cccc(C(=O)OCC(=O)NC(C)C2CC3CCC2C3)c1O` (configuration not stated): the inhibition is 20.1% (inactive).

For `Cc1ccc(C)c(Cn2nnc3c(=O)[nH]c(C(=O)Nc4ccc(F)cc4)nc32)c1`, the inhibition is 3.8% (inactive).

On to `COCCNc1nc2nonc2nc1N1CCCC1c1nccs1` (configuration not stated), for which the inhibition was -8.3% (inactive).

For `Oc1ccccc1C1=NN(c2ccccc2)C(c2ccccc2)C1` (configuration not stated), the inhibition was 25.2% (inactive).

Regarding `O=[N+]([O-])c1c(NCCO)cc(Sc2nc3ccccc3s2)c2nonc12`, the inhibition is 83.1% (active).

Turning to `CCOc1ccc(Br)cc1S(=O)(=O)Nc1ccc(S(=O)(=O)Nc2cc(C)on2)cc1`, the inhibition is -8.8% (inactive).

With `Cc1ccc(S(=O)(=O)NCC(=O)N(CC(=O)NCC2CCCO2)c2cccc(F)c2)cc1` (configuration not stated), the inhibition is -4.4% (inactive).

Turning to `O=S(=O)(Nc1ccc(-n2cnnn2)cc1)c1ccc(Cl)cc1`, the inhibition was 2.4% (inactive).

As for `CCOC(=O)N1CCN(S(=O)(=O)N2CCCC(C(=O)NCCCN3CCC(C)CC3)C2)CC1` (configuration not stated), the inhibition is -9% (inactive).

On to `COc1cc(C(=O)OC2CCOC2=O)c([N+](=O)[O-])cc1OC` (configuration not stated), for which the inhibition is -3.6% (inactive).

Consider `O=C(NCCC1=CCCCC1)c1ccc(Cl)c([N+](=O)[O-])c1`, for which the inhibition is 59.5% (active).

`Cc1nnc(SCc2ccc(C(=O)c3ccc(Cl)cc3)o2)n1-c1ccccc1`: the inhibition is 2.7% (inactive).

For `Cc1ccc(S(=O)(=O)/N=C(/Nc2ccc3[nH]c(=O)[nH]c3c2)c2ccccc2)cc1`, the inhibition is -11.9% (inactive).

Consider `CCCCOc1ccc(C(=O)N/C(=C/C=C/c2ccccc2)C(=O)N2CCOCC2)cc1`, for which the inhibition is 4.3% (inactive).

For the compound `Cc1ccc(S(=O)(=O)/N=C(/NC(=S)Nc2c(C)n(C)n(-c3ccccc3)c2=O)c2ccccc2)cc1`, the inhibition was -4.4% (inactive).

Turning to `Cc1ccc(C)c(NC(=O)CSc2nc3c(oc4ccccc43)c(=O)n2-c2ccccc2)c1`, the inhibition is 62.3% (active).

Turning to `O=C(Nc1ccccc1)c1ccc2nsnc2c1`, the inhibition is -6.4% (inactive).

With `Cc1cccc(N2CCN(C(=O)c3cc4c(=O)[nH]c5ccccc5c4n3C)CC2)c1C`, the inhibition is 5% (inactive).

On to `Cc1ccccc1-n1c(SCC(=O)Nc2cccc3ccccc23)nc(O)cc1=O`, for which the inhibition is -5.5% (inactive).

As for `Cc1cc([N+](=O)[O-])nn1Cc1ccc(F)cc1`, the inhibition is -0.9% (inactive).

Consider `CC(=O)c1ccc(S(=O)(=O)N2CCC3(CC2)OCCO3)cc1`, for which the inhibition was -3.8% (inactive).

Consider `O=C(Nc1nnc(SCc2c(Cl)cccc2Cl)s1)C1CCCO1` (configuration not stated), for which the inhibition is 0.2% (inactive).

For the compound `Cc1cccc(CS(=O)(=O)c2ncc(Cl)c(C(=O)Nc3ccc(F)cc3)n2)c1`, the inhibition is 56.5% (active).

Turning to `CCCCCCN1CCN(C2CN(Cc3cn(Cc4ccc(F)cc4)nn3)S(=O)(=O)C2)CC1` (configuration not stated), the inhibition is -7.8% (inactive).

With `CCNC(=O)NNC(=O)C1CC(c2cccs2)=NO1` (configuration not stated), the inhibition was -1.4% (inactive).

With `CCOC(=O)/C(=N\Nc1cc(Cl)ccc1Cl)N1CCN(C)CC1`, the inhibition is 3.8% (inactive).

With `COc1ccc(C(=O)N(C)CC(O)c2ccccc2)cc1OC1CCN(C(C)=O)CC1` (configuration not stated), the inhibition was 0.7% (inactive).

Consider `COCC(=O)N(C)C[C@H]1Oc2cc(Br)ccc2S(=O)(=O)N([C@H](C)CO)C[C@H]1C`, for which the inhibition was -6% (inactive).
